These compounds were tested on MAK. Details: concentration: 1 μM, replicates: in singlicate; n = 1.
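Note: KINOMEscan kinase panel screen.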

Row | SMILES | %Inh
1 | Cl.c1ccc(-c2ccc3c(Nc4ccc5[nH]ncc5c4)ccnc3c2)nc1 [GW440137] | 21%
2 | CN(C)S(=O)(=O)c1cc(-c2ccc3nccc(-c4cccc(S(N)(=O)=O)c4)c3c2)cnc1N [GSK1669921] | 19%
3 | COc1ccc(CNC(=O)NC2CCN(c3ccnc(Nc4ccc(F)cc4)n3)CC2)cc1 [GSK1379788] | 24%
4 | Cl.Cl.NCC(C(=O)Nc1cc(Br)c(-c2ccnc3[nH]ccc23)s1)c1ccccc1 (stereo not drawn) [GSK1269851] | 1%
5 | CCS(=O)(=O)c1ccc(OC)c(Nc2nccc(-c3c(-c4cccc(NC(=O)c5c(F)cccc5F)c4)nn4ncccc34)n2)c1 [GSK326180] | 15%
6 | Fc1ccc(-c2ncn(C3CCNCC3)c2-c2ccnc(Oc3ccc(-c4ccccc4)cc3)n2)cc1 [SB-245391] | 10%
7 | CN(c1ccc(NC(=O)Nc2cc(C(F)(F)F)ccc2F)cc1)c1ccnc(Nc2ccc(S(N)(=O)=O)cc2)n1 [GW809893] | 95.7%
8 | Cc1ccc(F)c(C(=O)Nc2cccc(-c3nn4ccccc4c3-c3ccnc(Nc4cccc(F)c4)n3)c2)c1F [GSK361061] | 0%
9 | CC(C)(C)c1ccc2nccc(Nc3cccc(O)c3)c2c1 [GW856795] | 40%
10 | O=C(Nc1n[nH]c2cc(-c3ccoc3)ccc12)C1CC1 [SB-738481] | 3%
11 | CCn1c(-c2nonc2N)nc2c(C#CC(C)(C)O)nc(OC[C@H](N)c3ccccc3)cc21 [GSK943949] | 0%
12 | Cl.c1ccc(-c2ccc3c(Nc4ccc5[nH]ccc5c4)ccnc3c2)nc1 [GW440138] | 1%

Source: paper PMC5540273 (PLoS ONE, 2017)
